# Experimental data taken from PubChem BioAssay.
# Unmarked numbers belong to inactive results. For some assays here: Measured potencies and affinities stand elsewhere. Active and inactive are the calls of the source. Unless noted, how the calls were made is not given here.
# What was measured:
# [1] = antimalarial activity against Dd2 strain (AID 2302;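 active means growth inhibition above 50% at the single 2 µM test dose, taken to imply half-maximal potency below 2 µM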;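 further: 0% = DMSO untreated growth and 100% = chloroquine plus artemisinin killed control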); settings: P. falciparum Dd2 in RBCs, LDH growth readout, 72 h; at 2 µM; hits give high values
# [2] = HepG2 cytotoxicity, primary screen, cytotoxicity control for P. falciparum antimalarial project, cell-based, ATP luminescence (AID 2303;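 active means inhibition above 50%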;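 further: 0% = DMSO wells and 100% = digitonin-killed cells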); settings: HepG2 viability, 24-48 h, at 10 µM, hits give high values
# [3] = target: L-lactate dehydrogenase (Plasmodium falciparum (isolate CDC / Honduras)) (UniProt Q27743); experiment: PfLDH activity inhibition – cell lysate, 3D7 strain, counter-screen for P. falciparum growth inhibition project (AID 2304);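 further: 0% = vehicle and 100% = reference inhibitor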; settings: P. falciparum 3D7 crude extract, LDH APAD/NBT absorbance; at 2 µM; hits give high values
# L-lactate dehydrogenase (Plasmodium falciparum (isolate CDC / Honduras)), sequence (Q27743 whole entry, looked up): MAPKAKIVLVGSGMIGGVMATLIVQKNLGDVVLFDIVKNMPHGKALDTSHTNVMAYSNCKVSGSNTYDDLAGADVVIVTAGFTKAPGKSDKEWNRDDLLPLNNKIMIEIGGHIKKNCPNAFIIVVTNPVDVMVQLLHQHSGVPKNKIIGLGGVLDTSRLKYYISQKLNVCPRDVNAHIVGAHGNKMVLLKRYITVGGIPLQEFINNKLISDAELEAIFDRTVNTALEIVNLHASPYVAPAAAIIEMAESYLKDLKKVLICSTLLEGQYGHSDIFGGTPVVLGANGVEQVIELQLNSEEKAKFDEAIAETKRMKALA
# [4] = inhibition of 3D7 malaria parasite growth – strain 3D7 (AID 2306);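 further: 0% = DMSO wells and 100% = chloroquine plus artemisinin control wells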; settings: P. falciparum 3D7 erythrocytic growth, LDH absorbance, 72 h; at 2 µM; hits give high values
# [5] = target: Calcium-dependent protein kinase 1 (Plasmodium falciparum (isolate 3D7)) (UniProt P62344); experiment: PfCDPK1 kinase inhibitors, biochemical, TCAMS library (AID 1159585; cut-off not given, nearly all actives have IC50 up to about 0.98 µM;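 further: inhibitors leave more ATP so luminescence rises with inhibition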); settings: recombinant PfCDPK1, Kinase-Glo ATP depletion luminescence
# Calcium-dependent protein kinase 1 (Plasmodium falciparum (isolate 3D7)), sequence (P62344 whole entry, looked up): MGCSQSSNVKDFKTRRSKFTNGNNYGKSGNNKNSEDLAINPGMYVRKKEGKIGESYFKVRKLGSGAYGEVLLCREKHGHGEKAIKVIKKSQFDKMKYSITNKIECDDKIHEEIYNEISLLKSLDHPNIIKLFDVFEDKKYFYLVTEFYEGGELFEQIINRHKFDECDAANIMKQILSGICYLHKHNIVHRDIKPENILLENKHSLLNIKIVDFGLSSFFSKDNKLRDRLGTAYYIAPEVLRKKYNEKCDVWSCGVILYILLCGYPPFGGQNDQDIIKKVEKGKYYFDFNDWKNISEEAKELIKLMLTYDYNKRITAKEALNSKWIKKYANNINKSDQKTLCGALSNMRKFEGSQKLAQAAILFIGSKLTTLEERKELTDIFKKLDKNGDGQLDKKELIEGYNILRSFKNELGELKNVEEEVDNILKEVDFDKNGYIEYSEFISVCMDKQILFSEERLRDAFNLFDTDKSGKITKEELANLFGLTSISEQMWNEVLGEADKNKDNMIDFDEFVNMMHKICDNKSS
# [6] = target: Plasmodium falciparum protein kinase 6 (PK6, PF3D7_1337100) (UniProt Q8IDW1); experiment: PfPK6 kinase inhibitors, biochemical, TCAMS library (AID 1159586); settings: recombinant PfPK6, Kinase-Glo ATP depletion luminescence
# Plasmodium falciparum protein kinase 6 (PK6, PF3D7_1337100), sequence (Q8IDW1 1-305): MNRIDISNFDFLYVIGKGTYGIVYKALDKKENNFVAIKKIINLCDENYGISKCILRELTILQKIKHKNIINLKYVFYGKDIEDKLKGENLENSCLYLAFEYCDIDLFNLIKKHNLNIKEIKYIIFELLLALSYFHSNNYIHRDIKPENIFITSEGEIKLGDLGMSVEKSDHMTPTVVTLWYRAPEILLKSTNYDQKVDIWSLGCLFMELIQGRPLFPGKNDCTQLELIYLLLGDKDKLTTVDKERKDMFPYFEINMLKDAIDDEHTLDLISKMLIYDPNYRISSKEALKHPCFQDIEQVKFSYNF
# [7] = target: Protein kinase 7 (PK7), Plasmodium falciparum 3D7 (PF3D7_0213400) (UniProt Q7YTF7); experiment: inhibition of Plasmodium PK7 catalytic activity – biochemical, TCAMS antimalarial set, Kinase-Glo luminescence (AID 1159587); settings: recombinant PfPK7, Kinase-Glo ATP depletion luminescence
# Protein kinase 7 (PK7), Plasmodium falciparum 3D7 (PF3D7_0213400), sequence (Q7YTF7 1-343): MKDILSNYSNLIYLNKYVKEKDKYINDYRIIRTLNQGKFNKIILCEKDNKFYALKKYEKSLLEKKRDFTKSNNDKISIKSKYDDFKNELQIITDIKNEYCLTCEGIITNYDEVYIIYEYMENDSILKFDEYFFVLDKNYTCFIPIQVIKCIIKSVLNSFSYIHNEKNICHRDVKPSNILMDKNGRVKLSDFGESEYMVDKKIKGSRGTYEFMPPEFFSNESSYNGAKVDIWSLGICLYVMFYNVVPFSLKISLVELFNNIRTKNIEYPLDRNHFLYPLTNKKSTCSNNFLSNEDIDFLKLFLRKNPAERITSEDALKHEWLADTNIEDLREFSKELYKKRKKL
# [8] = target: Calcium-dependent protein kinase 4 (Plasmodium falciparum (isolate 3D7)) (UniProt Q8IBS5); experiment: PfCDPK4 kinase inhibitors, biochemical, TCAMS library (AID 1159588; cut-off not given, nearly all actives have IC50 up to about 0.91 µM); settings: recombinant PfCDPK4, Kinase-Glo ATP depletion luminescence
# Calcium-dependent protein kinase 4 (Plasmodium falciparum (isolate 3D7)), sequence (Q8IBS5 whole entry, looked up): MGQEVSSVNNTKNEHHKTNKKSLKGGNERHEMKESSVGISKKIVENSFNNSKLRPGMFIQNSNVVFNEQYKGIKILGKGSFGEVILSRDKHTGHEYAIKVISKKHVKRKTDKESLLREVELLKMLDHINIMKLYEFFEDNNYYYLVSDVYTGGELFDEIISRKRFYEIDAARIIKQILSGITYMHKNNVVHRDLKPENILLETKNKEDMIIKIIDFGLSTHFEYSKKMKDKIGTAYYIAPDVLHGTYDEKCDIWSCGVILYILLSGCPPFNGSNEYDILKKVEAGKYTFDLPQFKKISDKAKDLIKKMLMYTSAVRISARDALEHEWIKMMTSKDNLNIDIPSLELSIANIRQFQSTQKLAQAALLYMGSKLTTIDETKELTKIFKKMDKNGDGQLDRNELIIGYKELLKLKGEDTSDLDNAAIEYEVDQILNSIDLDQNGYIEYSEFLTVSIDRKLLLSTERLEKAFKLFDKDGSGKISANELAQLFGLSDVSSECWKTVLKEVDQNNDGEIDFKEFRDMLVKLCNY
Compound,growth inhibition [1],inhibition [2],inhibition [3] [%],growth inhibition [4],outcome [5],outcome [6],outcome [7],outcome [8]
Cc1cccc(OC(C)C(=O)Nc2cc(C(F)(F)F)ccc2N2CCOCC2)c1 (stereo not given),98% (active),2%,-3,100% (active),inactive,inactive,inactive,inactive
Nc1cccc(CNCc2cccc(-c3ccc(-c4nc5ccc(C(F)(F)F)cc5[nH]4)cc3)c2)c1,98% (active),6%,1,101% (active),inactive,inactive,inactive,inactive
CN(C)CCc1coc2ccc(C(=O)Nc3ccc(-c4ccc(O)cc4)cc3)cc12,40%,28%,-3,101% (active),inactive,inactive,inactive,inactive
COc1ccccc1N1CCN(CCCCNC(=O)c2ccc(NC(=O)c3cc(Cl)cc(Cl)c3)cc2)CC1,75% (active),9%,2,101% (active),inactive,inactive,inactive,inactive
OCC1CCN(Cc2cccc(-c3ccc(-c4nc5ccc(C(F)(F)F)cc5[nH]4)s3)c2)CC1,90% (active),-6%,-9,99% (active),inactive,inactive,inactive,inactive
Cc1ccc(C2(CN3CCC(NC(=O)c4ccn[nH]4)CC3)CCCCC2)cc1,96% (active),-6%,-3,97% (active),inactive,inactive,inactive,inactive
Cc1cc2c(cc1C(F)(F)F)N(C(=O)Nc1cccc(C(=O)NC3CCN(Cc4ccccc4)CC3)c1)CC2,-5%,19%,-2,91% (active),inactive,inactive,inactive,inactive
N#Cc1ccc(NC(=O)Nc2ccc(OC(F)(F)F)cc2)cc1,91% (active),43%,0,98% (active),inactive,inactive,inactive,inactive
COc1ccc2c(NN=Cc3cccnc3)cc(C)nc2c1,12%,-4%,-2,85% (active),inactive,inactive,inactive,inactive
Cc1ccc(N2C(=O)C3C(C2=O)[C@]2(c4ccccc4)C(=O)[C@@]3(c3ccccc3)C(c3ccccc3)=C2c2ccccc2)cc1 (stereo not given in full),96% (active),17%,-2,92% (active),inactive,inactive,inactive,inactive
OCCN1CCN(Cc2ccc(-c3ccc(-c4nc5ccc(C(F)(F)F)cc5[nH]4)s3)cc2)CC1,99% (active),65% (active),-7,101% (active),inactive,inactive,inactive,inactive
CCC(C)OC(=O)C1=C(C)NC2=C(C(=O)CC(c3ccc(OC)c(OC)c3)C2)C1c1cccc(O)c1 (stereo not given),98% (active),-8%,0,100% (active),inactive,inactive,inactive,inactive
COc1cc(OC)c(OC)cc1CN1CCC2(CC1)CN(Cc1ccc(Cl)c(Cl)c1)C(=O)O2,94% (active),8%,3,90% (active),inactive,inactive,inactive,inactive
COc1cccc(CN2CCC(C(=O)Nc3ccc(-c4nc5ccccc5[nH]4)cc3)CC2)c1,84% (active),9%,-3,101% (active),inactive,inactive,inactive,inactive
CCNc1cc(C)nc(Nc2ccc(NC(=O)Cc3ccc(OC)cc3)cc2)n1,47%,30%,-1,101% (active),inactive,inactive,inactive,inactive
O=C(NC1CCCCC1)N(Cc1ccc(-c2ccc(CNCc3ccc4c(c3)OCO4)cc2)cc1)C1CCN(Cc2ccccc2)CC1,72% (active),28%,-2,102% (active),inactive,inactive,inactive,inactive
CN(C)c1ccc(CN2CCC(NC(=O)c3ccc(-c4cccc(F)c4)s3)CC2)cc1,18%,55% (active),-1,91% (active),inactive,inactive,inactive,inactive
CCCCCn1c(Sc2ccc(C#N)c([N+](=O)[O-])c2)nnc1-c1cccs1,38%,19%,-1,91% (active),inactive,inactive,inactive,inactive
Cc1cc(N[C@@H](Cc2ccccc2)C(=O)NCc2cccc(F)c2)nc(NCCc2cccnc2)n1,40%,18%,-2,92% (active),inactive,inactive,inactive,inactive
COc1ccc2c(NN=Cc3cccc(F)c3)ccnc2c1,95% (active),49%,-5,101% (active),inactive,inactive,inactive,inactive

Compound,growth inhibition [1],inhibition [2],inhibition [3] [%],growth inhibition [4],outcome [5],outcome [6],outcome [7],outcome [8]
O=C(NC1CCC1)C1CCN(C(c2ccc(Cl)cc2)c2ccc(Cl)cc2)CC1,70% (active),6%,8,95% (active),inactive,inactive,inactive,inactive
COc1cc(NC(=O)Nc2ccnc3ccccc23)cc(OC)c1,34%,11%,-6,98% (active),inactive,inactive,inactive,inactive
COc1ccc2nccc(N3CCCN(CCNCc4ccc5c(n4)NC(=O)CS5)CC3)c2n1,10%,8%,-2,100% (active),inactive,inactive,inactive,inactive
CCCc1cc(OC)c(CC2c3cc(O)c(C)cc3CCN2C)cc1OC (stereo not given),89% (active),32%,-2,99% (active),inactive,inactive,inactive,inactive
CCOc1ccc(C(=O)Nc2cc(Br)c3c(c2)CNCC3)cc1Br,21%,18%,0,96% (active),inactive,inactive,inactive,inactive
CCCNC(=O)c1ccnc(-c2ccc(CNC3Cc4ccccc4C3)cc2)c1,21%,24%,-3,92% (active),inactive,inactive,inactive,inactive
COc1cccc2c(NN=Cc3cccc(Cl)c3)ccnc12,77% (active),19%,6,101% (active),inactive,inactive,inactive,inactive
O=C(Nc1nc(-c2ccccn2)cs1)c1ccc(Br)s1,84% (active),40%,7,96% (active),inactive,inactive,inactive,inactive
Cc1c(Cc2ccccc2)c(=O)oc2c(C)c3c(cc12)CN(CC(C)c1ccccc1)CO3 (stereo not given),98% (active),1%,-1,98% (active),inactive,inactive,inactive,inactive
COc1ccc2nccc([C@@H](O)CN3CCC(NCc4cc5ccccc5[nH]4)CC3)c2n1,55% (active),17%,3,101% (active),inactive,inactive,inactive,inactive
CCCCCc1cc(OCCN(C)C)cc2c1C(=O)CC(C)(C)O2,-2%,5%,6,98% (active),inactive,inactive,inactive,inactive
CCOc1c(N2CCN(CCCCNC(=O)c3ccc(NC(=O)c4ccc(Cl)cc4)cc3)CC2)ccc2ccccc12,45%,18%,0,100% (active),inactive,inactive,inactive,inactive
OC(CNC1CCCCC1)Cn1c2ccc(I)cc2c2cc(I)ccc21 (stereo not given),93% (active),10%,2,100% (active),inactive,inactive,inactive,inactive
c1ccc2c(CNc3ccnc(NCc4cccc5ccccc45)n3)cccc2c1,71% (active),51% (active),3,99% (active),inactive,inactive,inactive,inactive
O=C(Nc1ccc(-n2ccc(C(F)(F)F)n2)cc1)c1cccs1,67% (active),6%,-6,89% (active),inactive,inactive,inactive,inactive
O=C(Nc1ccc(-c2cccc(-c3nc4ccccc4[nH]3)c2)cc1)c1cnn2cccnc12,36%,64% (active),-1,99% (active),inactive,inactive,inactive,inactive
Cc1cccc2[nH]c(-c3cccc(-c4ccc(NC(=O)C(C)CN5CCOCC5)cc4)c3)nc12 (stereo not given),30%,7%,2,93% (active),inactive,inactive,inactive,inactive
CCN(CC)CCN(Cc1ccc(-c2ccc(C(F)(F)F)cc2)cc1)C(=O)Cn1cc(Cc2cnn(C)c2)c(=O)nc1/C=C/c1cccc(F)c1F,98% (active),11%,-2,95% (active),inactive,inactive,inactive,inactive
COc1ccc(C2CC(=O)C3=C(C2)NC(C)=C(C(=O)OC(C)C)C3c2ccc(O)cc2)cc1OC (stereo not given),98% (active),-1%,-3,99% (active),inactive,inactive,inactive,inactive
Cc1cc(N[C@@H](CC(C)C)C(=O)NCc2cccc(F)c2)nc(NCCc2ccc(F)cc2)n1,6%,0%,-2,90% (active),inactive,inactive,inactive,inactive
